Laboratory results as given in PubChem BioAssay (NCI).
Compounds without any hit were thinned out: in the full panel of roughly 83,000, 20% have a hit.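 Growth was measured after 48 h exposure to one concentration of compound in 96-well plates. Values under 10 count as active.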 Calls of active or inactive are those of the source.

Tests used:
Experiment in all cases: NCI-60 one-dose screen, 48 h (100 = growth as untreated, 0 = no growth, -100 = all killed)
Settings in all cases: 10 µM
RPMI-8226 leukemia = tested on: RPMI-8226 leukemia
OVCAR-8 ovarian = tested on: OVCAR-8 ovarian
OVCAR-5 ovarian = tested on: OVCAR-5 ovarian
SK-OV-3 ovarian = tested on: SK-OV-3 ovarian
IGROV1 ovarian = tested on: IGROV1 ovarian
OVCAR-3 ovarian = tested on: OVCAR-3 ovarian
HS 578T breast = tested on: HS 578T breast
NCI/ADR-RES ovarian = tested on: NCI/ADR-RES ovarian
T-47D breast = tested on: T-47D breast

Measured: growth

COc1cc(C(=O)/C=C/c2cc(-c3cc(OC)c(OC)c(OC)c3)n[nH]2)cc(OC)c1OC
active: RPMI-8226 leukemia -46.1% | OVCAR-8 ovarian 8.1% | IGROV1 ovarian -20% | OVCAR-3 ovarian 7.64% | T-47D breast -26.1%
inactive: OVCAR-5 ovarian 44.9% | SK-OV-3 ovarian 47.3% | HS 578T breast 62.4% | NCI/ADR-RES ovarian 34.6%

COc1ccc(-c2csc(NC(=O)CSc3nc(C)c(-c4ccccc4)n3Nc3ccccc3)n2)cc1
inactive: RPMI-8226 leukemia 30.7% | OVCAR-8 ovarian 31.7% | OVCAR-5 ovarian 81.2% | SK-OV-3 ovarian 88.3% | IGROV1 ovarian 41.8% | OVCAR-3 ovarian 56.6% | HS 578T breast 19.8% | NCI/ADR-RES ovarian 12.1% | T-47D breast 24.8%

ClC(Cl)(Cl)c1nc2nccnc2[nH]1
inactive: RPMI-8226 leukemia 98.8% | OVCAR-8 ovarian 107% | OVCAR-5 ovarian 104% | SK-OV-3 ovarian 102% | IGROV1 ovarian 103% | OVCAR-3 ovarian 118% | HS 578T breast 99.2% | NCI/ADR-RES ovarian 109% | T-47D breast 101%

COc1cc(-c2nn3c(/C=C4/C(=O)Nc5ccccc54)c(-c4ccc(C)cc4)nc3s2)cc(OC)c1OC
active: HS 578T breast -19.4%
inactive: RPMI-8226 leukemia 45.4% | OVCAR-8 ovarian 46.8% | OVCAR-5 ovarian 85.9% | SK-OV-3 ovarian 79.5% | IGROV1 ovarian 77.4% | OVCAR-3 ovarian 43.6% | NCI/ADR-RES ovarian 41.8% | T-47D breast 63.6%

Oc1[nH]c2ccc(Cl)cc2c1/C=c1/ccc2c(c1)N=C(c1cc(F)cc(F)c1)N=2
active: OVCAR-3 ovarian 7.12%
inactive: RPMI-8226 leukemia 74.4% | OVCAR-8 ovarian 77% | OVCAR-5 ovarian 86.8% | SK-OV-3 ovarian 68% | IGROV1 ovarian 53.6% | HS 578T breast 63% | NCI/ADR-RES ovarian 54.2% | T-47D breast 88.4%

CC12O[C@H](C[C@@H](O)[C@H]1O)n1c3ccccc3c3c4c(c5c6ccccc6n2c5c31)C(=O)N(CCCN)C4=O
inactive: RPMI-8226 leukemia 40.2% | OVCAR-8 ovarian 33.9% | OVCAR-5 ovarian 97.2% | SK-OV-3 ovarian 41.8% | IGROV1 ovarian 17.9% | OVCAR-3 ovarian 37.8% | HS 578T breast 43.4% | NCI/ADR-RES ovarian 101% | T-47D breast 24%

Cc1cn(C2CCCCO2)c(=O)nc1NO (stereo unspecified)
inactive: RPMI-8226 leukemia 111% | OVCAR-8 ovarian 101% | OVCAR-5 ovarian 109% | SK-OV-3 ovarian 119% | IGROV1 ovarian 113% | OVCAR-3 ovarian 109% | HS 578T breast 86.8% | NCI/ADR-RES ovarian 107% | T-47D breast 105%

Nc1nc(N=Nc2ccc(O)cc2)cc(=O)[nH]1
inactive: RPMI-8226 leukemia 106% | OVCAR-8 ovarian 97.2% | OVCAR-5 ovarian 104% | SK-OV-3 ovarian 104% | IGROV1 ovarian 109% | OVCAR-3 ovarian 125% | HS 578T breast 108% | NCI/ADR-RES ovarian 94.6% | T-47D breast 95.7%

O=C1/C(=C\c2ccc(F)cc2)CN(C(=O)c2ccccc2F)C/C1=C\c1ccc(F)cc1
active: RPMI-8226 leukemia -35.8% | OVCAR-8 ovarian 1.61% | IGROV1 ovarian -38.4% | OVCAR-3 ovarian -29.8%
inactive: OVCAR-5 ovarian 21.6% | SK-OV-3 ovarian 11.1% | HS 578T breast 11.8% | NCI/ADR-RES ovarian 11.5% | T-47D breast 40.1%

O=C(Nc1cccc(-n2cc(-c3ccncc3)c(-c3cc(O)cc(Cl)c3)n2)c1)c1ccc(N2CCOCC2)c(C(F)(F)F)c1
active: RPMI-8226 leukemia -3.77%
inactive: OVCAR-8 ovarian 22.7% | OVCAR-5 ovarian 81.4% | SK-OV-3 ovarian 50.7% | IGROV1 ovarian 44.3% | OVCAR-3 ovarian 36.4% | HS 578T breast 17.9% | NCI/ADR-RES ovarian 35% | T-47D breast 29.3%

Cc1cc(C)c(CCc2cc(C)c(C)cc2C)cc1C
inactive: RPMI-8226 leukemia 102% | OVCAR-8 ovarian 102% | OVCAR-5 ovarian 103% | SK-OV-3 ovarian 114% | IGROV1 ovarian 111% | OVCAR-3 ovarian 114% | HS 578T breast 108% | NCI/ADR-RES ovarian 107% | T-47D breast 114%

CCCCCCCCCCCCCCCC(=O)OC1[C@@H](OC(=O)CCCCCCCCCCCCCCC)[C@@H](C(=O)N[C@@H](CCCCN)C(=O)OC)O[C@H]1n1cnc2c(=O)[nH]c(NC(=O)C(C)C)nc21 (stereo partly specified)
inactive: RPMI-8226 leukemia 92.5% | OVCAR-8 ovarian 87% | OVCAR-5 ovarian 108% | SK-OV-3 ovarian 99.4% | IGROV1 ovarian 91.8% | OVCAR-3 ovarian 105% | HS 578T breast 107% | NCI/ADR-RES ovarian 102% | T-47D breast 88.2%

O=S(=O)(NCCCNc1nccc(-c2c(-c3ccc(F)cc3)nc3sccn23)n1)c1ccc2ccccc2c1
inactive: RPMI-8226 leukemia 35.9% | OVCAR-8 ovarian 29.7% | OVCAR-5 ovarian 78.7% | SK-OV-3 ovarian 65.2% | IGROV1 ovarian 22.8% | OVCAR-3 ovarian 75.3% | HS 578T breast 71.1% | NCI/ADR-RES ovarian 42.5% | T-47D breast 17.4%

Clc1ccc(Nc2ccnc(NCCCNc3ccnc4cc(Cl)ccc34)n2)cc1
inactive: OVCAR-5 ovarian 18.3%
active: RPMI-8226 leukemia -62.1% | OVCAR-8 ovarian -49% | SK-OV-3 ovarian -32% | IGROV1 ovarian -6.05% | OVCAR-3 ovarian -19% | HS 578T breast -56.7% | NCI/ADR-RES ovarian 4.05% | T-47D breast -63.7%

COc1cc(-c2cc(-c3cc4c([nH]c5ccccc54)c(-c4cc(OC)c(OC)c(OC)c4)n3)cc(-c3ccccc3)n2)cc(OC)c1OC
inactive: RPMI-8226 leukemia 46% | OVCAR-8 ovarian 70.2% | OVCAR-5 ovarian 88.6% | SK-OV-3 ovarian 90.7% | IGROV1 ovarian 74.6% | OVCAR-3 ovarian 72.3% | HS 578T breast 52.5% | NCI/ADR-RES ovarian 42% | T-47D breast 43.3%

COc1cc2cc3c(nc2cc1OC)CCN3Cc1ccc(NC(=O)Nc2ccc(F)cc2F)cc1
inactive: RPMI-8226 leukemia 66% | OVCAR-8 ovarian 79.7% | OVCAR-5 ovarian 105% | SK-OV-3 ovarian 84% | IGROV1 ovarian 89.8% | OVCAR-3 ovarian 84.1% | HS 578T breast 99.7% | NCI/ADR-RES ovarian 73% | T-47D breast 52.1%

COc1ccc(C2=Nc3c(C)nn(-c4ccccc4)c3NC(c3ccc(Oc4ccnc5cc(Cl)ccc45)c(OC)c3)C2)cc1 (stereo unspecified)
inactive: RPMI-8226 leukemia 56.7% | OVCAR-8 ovarian 75.2% | OVCAR-5 ovarian 95.2% | SK-OV-3 ovarian 74.7% | IGROV1 ovarian 73.4% | OVCAR-3 ovarian 79.9% | HS 578T breast 78.6% | NCI/ADR-RES ovarian 79.9% | T-47D breast 61.9%

Cc1cc(Nc2ccc(Cl)cc2)nc(NCCCNc2ccnc3cc(Cl)ccc23)n1
active: RPMI-8226 leukemia -59.8% | OVCAR-8 ovarian -53.5% | OVCAR-5 ovarian -5.16% | SK-OV-3 ovarian -78.7% | IGROV1 ovarian 6.54% | OVCAR-3 ovarian -80.1% | HS 578T breast -53.4% | NCI/ADR-RES ovarian 2.15% | T-47D breast -90.2%

Cc1ncc(-c2ccoc2)c(NC2CCCCCC2)n1
inactive: RPMI-8226 leukemia 105% | OVCAR-8 ovarian 99.1% | OVCAR-5 ovarian 107% | SK-OV-3 ovarian 93.8% | IGROV1 ovarian 96.4% | OVCAR-3 ovarian 101% | HS 578T breast 111% | NCI/ADR-RES ovarian 102% | T-47D breast 92%

COc1cc(/C=N/NC(=O)c2ccccc2Nc2ccnc(C(F)(F)F)c2)ccc1O
inactive: RPMI-8226 leukemia 90.8% | OVCAR-8 ovarian 101% | OVCAR-5 ovarian 116% | SK-OV-3 ovarian 98.9% | IGROV1 ovarian 123% | OVCAR-3 ovarian 109% | HS 578T breast 97.4% | NCI/ADR-RES ovarian 143% | T-47D breast 116%

Cc1ccc(Nc2nnc(-c3cc(-c4ccncc4)n(-c4ccccc4)n3)s2)cc1
inactive: RPMI-8226 leukemia 38.6% | OVCAR-8 ovarian 63.5% | OVCAR-5 ovarian 104% | SK-OV-3 ovarian 100% | IGROV1 ovarian 89.2% | OVCAR-3 ovarian 118% | HS 578T breast 61.9% | NCI/ADR-RES ovarian 59.2% | T-47D breast 64.5%

COc1ccc(/C=C/C(=O)Nc2ccc(-c3nc4ccc(F)cc4s3)cc2)cc1
inactive: RPMI-8226 leukemia 75.4% | OVCAR-8 ovarian 103% | OVCAR-5 ovarian 112% | SK-OV-3 ovarian 114% | IGROV1 ovarian 104% | OVCAR-3 ovarian 113% | HS 578T breast 111% | NCI/ADR-RES ovarian 111% | T-47D breast 91%

O=[P@@]1(c2ccccc2)O[C@H](COCc2ccccc2)[C@@H](OCc2ccccc2)[C@H](OCc2ccccc2)[C@H]1O
active: HS 578T breast -10.7%
inactive: RPMI-8226 leukemia 89.6% | OVCAR-8 ovarian 45% | OVCAR-5 ovarian 99.3% | SK-OV-3 ovarian 38.7% | IGROV1 ovarian 78.3% | OVCAR-3 ovarian 59.5% | NCI/ADR-RES ovarian 73.4% | T-47D breast 72.8%

COc1cc(/C=C/C(=O)c2ccc(Cl)cc2)ccc1OS(=O)(=O)c1ccc(C)cc1
active: RPMI-8226 leukemia -16.7%
inactive: OVCAR-8 ovarian 83.8% | OVCAR-5 ovarian 111% | SK-OV-3 ovarian 96.8% | IGROV1 ovarian 97.9% | OVCAR-3 ovarian 80.7% | HS 578T breast 129% | NCI/ADR-RES ovarian 81.4% | T-47D breast 76.8%

CCN1CCN(c2nc3ccccc3c3c(=O)c4ccccc4sc23)CC1
inactive: RPMI-8226 leukemia 53.8% | OVCAR-8 ovarian 36.9% | OVCAR-5 ovarian 68.7% | SK-OV-3 ovarian 59.9% | IGROV1 ovarian 36.3% | OVCAR-3 ovarian 60.7% | HS 578T breast 52.6% | NCI/ADR-RES ovarian 37.8% | T-47D breast 54.5%

Nc1c(C(=O)Nc2ccccc2)sc2nc3c(cc12)CCCC3
active: OVCAR-3 ovarian -13.7%
inactive: RPMI-8226 leukemia 15.4% | OVCAR-8 ovarian 33.6% | OVCAR-5 ovarian 62% | SK-OV-3 ovarian 24.7% | IGROV1 ovarian 30.5% | HS 578T breast 36.8% | NCI/ADR-RES ovarian 20.4% | T-47D breast 47.3%

Oc1[nH]c2ccc(Cl)cc2c1/C=c1/ccc2c(c1)N=C(c1cccs1)N=2
inactive: RPMI-8226 leukemia 48% | OVCAR-8 ovarian 52.2% | OVCAR-5 ovarian 89.3% | SK-OV-3 ovarian 87.5% | IGROV1 ovarian 61% | OVCAR-3 ovarian 56.1% | HS 578T breast 59.5% | NCI/ADR-RES ovarian 64.3% | T-47D breast 59.4%

ClCCOCCn1cnc2c(Cl)nc(Cl)nc21
inactive: RPMI-8226 leukemia 93.1% | OVCAR-8 ovarian 62.7% | OVCAR-5 ovarian 102% | SK-OV-3 ovarian 97.4% | IGROV1 ovarian 59% | OVCAR-3 ovarian 58.8% | HS 578T breast 12.4% | NCI/ADR-RES ovarian 101% | T-47D breast 80.9%

COc1cc(-c2cc(/C=C/C(=O)c3ccc4c(c3)OCO4)[nH]n2)cc(OC)c1OC
inactive: OVCAR-8 ovarian 76.6% | OVCAR-5 ovarian 83.3% | SK-OV-3 ovarian 99.2% | IGROV1 ovarian 98.5% | OVCAR-3 ovarian 77.7% | HS 578T breast 86.6% | NCI/ADR-RES ovarian 78.5% | T-47D breast 40%
active: RPMI-8226 leukemia -11.6%
